From PubChem BioAssay AID1159580 (chemical genetic matrix, 2015)
The campaign covered roughly 5,500 compounds. About 2,000 (36%) were called active. Another 18% or so got no clear call; they are omitted. Cut-off read from the data, not from the text of the source: active = normalized growth mostly below about 0.91 (no sharp cut-off); inconclusive = no clear call, values can overlap the other calls; inactive = mostly above about 0.92. This is one part of the list.

Experiment: chemical genetic growth profiling, strain panel (AID 1159580);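 note: tested at 20 µM; growth read once vehicle control cultures reached saturation at 30 °C; 1 = growth at the plate median or of vehicle wells; lower values mean less growth of the strain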
Conditions: growth OD

Measured: normalized growth

COc1cnc(NS(=O)(=O)c2ccc(N)cc2)nc1
inactive: S. cerevisiae deletion strains, locus YJR075W, strain HOC1, active compounds read low 0.978 | S. cerevisiae deletion strains, locus YKL009W, strain mrt4, active compounds read low 0.994 | S. cerevisiae deletion strains, locus YKL068W, active compounds read low 0.983 | S. cerevisiae deletion strains, locus YKL085W, strain MDH1 (second series), active compounds read low 0.971 | S. cerevisiae deletion strains, locus YKL085W, strain MDH1, active compounds read low 0.971 | S. cerevisiae deletion strains, locus YKL160W, strain elf1, active compounds read low 0.999 | S. cerevisiae deletion strains, locus YKL190W, strain CNB1, active compounds read low 0.979 | S. cerevisiae deletion strains, locus YKR001C, strain vps1, active compounds read low 0.964 | S. cerevisiae deletion strains, locus YKR026C, strain gcn3, active compounds read low 1 | S. cerevisiae deletion strains, locus YKR091W, strain srl3, active compounds read low 0.998 | S. cerevisiae deletion strains, locus YLL001W, strain dnm1, active compounds read low 0.966 | S. cerevisiae deletion strains, locus YLL026W, active compounds read low 1 | S. cerevisiae deletion strains, locus YLL041C, strain sdh2, active compounds read low 0.997 | S. cerevisiae deletion strains, locus YLR027C, strain aat2, active compounds read low 1.01 | S. cerevisiae deletion strains, locus YLR039C, strain RIC1, active compounds read low 0.969 | S. cerevisiae deletion strains, locus YLR058C, strain SHM2, active compounds read low 0.976 | S. cerevisiae deletion strains, locus YLR102C, strain apc9, active compounds read low 0.973 | S. cerevisiae deletion strains, locus YLR113W, strain HOG1, active compounds read low 0.989 | S. cerevisiae deletion strains, locus YLR221C, strain rsa3, active compounds read low 0.988 | S. cerevisiae deletion strains, locus YLR258W, strain gsy2, active compounds read low 0.99 | S. cerevisiae deletion strains, locus YLR262C, strain YPT6 (second series), active compounds read low 1.02 | S. cerevisiae deletion strains, locus YLR262C, strain YPT6, active compounds read low 0.96 | S. cerevisiae deletion strains, locus YLR268W, strain sec22, active compounds read low 0.888 | S. cerevisiae deletion strains, locus YLR320W, strain mms22, active compounds read low 0.965 | S. cerevisiae deletion strains, locus YLR330W, strain CHS5, active compounds read low 0.994 | S. cerevisiae deletion strains, locus YLR342W, strain FKS1 (second series), active compounds read low 1.03 | S. cerevisiae deletion strains, locus YLR342W, strain FKS1, active compounds read low 1.01 | S. cerevisiae deletion strains, locus YLR357W, strain rsc2, active compounds read low 0.945 | S. cerevisiae deletion strains, locus YLR370C, strain arc18, active compounds read low 1 | S. cerevisiae deletion strains, locus YLR371W, strain rom2, active compounds read low 0.97 | S. cerevisiae deletion strains, locus YLR384C, strain iki3, active compounds read low 1 | S. cerevisiae deletion strains, locus YLR418C, strain cdc73, active compounds read low 0.99 | S. cerevisiae deletion strains, locus YML016C, strain PPZ1, active compounds read low 0.993 | S. cerevisiae deletion strains, locus YML032C, strain rad52, active compounds read low 0.97 | S. cerevisiae deletion strains, locus YML120C, strain ndi1, active compounds read low 1.02 | S. cerevisiae deletion strains, locus YML124C, strain tub3, active compounds read low 0.979 | S. cerevisiae deletion strains, locus YMR058W, strain fet3, active compounds read low 1 | S. cerevisiae deletion strains, locus YMR078C, strain ctf18, active compounds read low 0.976 | S. cerevisiae deletion strains, locus YMR125W, strain sto1, active compounds read low 0.991 | S. cerevisiae deletion strains, locus YMR129W, active compounds read low 0.985 | S. cerevisiae deletion strains, locus YMR205C, strain PFK2, active compounds read low 0.998 | S. cerevisiae deletion strains, locus YMR223W, strain ubp8, active compounds read low 0.979 | S. cerevisiae deletion strains, locus YMR231W, strain pep5, active compounds read low 0.998 | S. cerevisiae deletion strains, locus YMR307W, strain GAS1, active compounds read low 1.03 | S. cerevisiae deletion strains, locus YNL067W, strain RPL9B, active compounds read low 0.982 | S. cerevisiae deletion strains, locus YNL071W, strain lat1, active compounds read low 1.01 | S. cerevisiae deletion strains, locus YNL183C, strain NPR1, active compounds read low 0.933 | S. cerevisiae deletion strains, locus YNL209W, strain ssb2, active compounds read low 0.997 | S. cerevisiae deletion strains, locus YNL233W, strain BNI4, active compounds read low 1 | S. cerevisiae deletion strains, locus YNL248C, strain rpa49, active compounds read low 0.982 | S. cerevisiae deletion strains, locus YNL250W, strain rad50, active compounds read low 0.982 | S. cerevisiae deletion strains, locus YNL271C, strain bni1, active compounds read low 0.979 | S. cerevisiae deletion strains, locus YNL298W, strain CLA4, active compounds read low 0.965 | S. cerevisiae deletion strains, locus YNL307C, strain MCK1, active compounds read low 0.981 | S. cerevisiae deletion strains, locus YNL322C, strain KRE1 (second series), active compounds read low 0.986 | S. cerevisiae deletion strains, locus YNR049C, strain mso1, active compounds read low 1 | S. cerevisiae deletion strains, locus YNR052C, strain pop2, active compounds read low 0.977 | S. cerevisiae deletion strains, locus YOL006C, strain TOP1, active compounds read low 0.945 | S. cerevisiae deletion strains, locus YOL012C, strain htz1 0.813 | S. cerevisiae deletion strains, locus YOL147C, strain pex11, active compounds read low 0.985 | S. cerevisiae deletion strains, locus YOR001W, strain rrp6, active compounds read low 0.99 | S. cerevisiae deletion strains, locus YOR061W, strain CKA2, active compounds read low 0.962 | S. cerevisiae deletion strains, locus YOR069W, strain VPS5, active compounds read low 0.993 | S. cerevisiae deletion strains, locus YOR070C, strain gyp1, active compounds read low 1.01 | S. cerevisiae deletion strains, locus YOR080W, strain dia2, active compounds read low 0.98 | S. cerevisiae deletion strains, locus YOR083W, strain WHI5, active compounds read low 0.943 | S. cerevisiae deletion strains, locus YOR106W, strain vam3, active compounds read low 0.986 | S. cerevisiae deletion strains, locus YOR136W, strain idh2, active compounds read low 0.987 | S. cerevisiae deletion strains, locus YOR144C, strain elg1, active compounds read low 0.976 | S. cerevisiae deletion strains, locus YOR184W, strain ser1, active compounds read low 0.985 | S. cerevisiae deletion strains, locus YOR231W, strain MKK1, active compounds read low 0.99 | S. cerevisiae deletion strains, locus YOR265W, strain rbl2, active compounds read low 1.02 | S. cerevisiae deletion strains, locus YOR270C, strain vph1, active compounds read low 1.04 | S. cerevisiae deletion strains, locus YOR290C, strain snf2, active compounds read low 0.984 | S. cerevisiae deletion strains, locus YOR316C, strain cot1, active compounds read low 0.958 | S. cerevisiae deletion strains, locus YPL051W, strain arl3, active compounds read low 0.999 | S. cerevisiae deletion strains, locus YPL055C, strain LGE1, active compounds read low 0.949 | S. cerevisiae deletion strains, locus YPL078C, strain atp4, active compounds read low 0.991 | S. cerevisiae deletion strains, locus YPL106C, strain sse1, active compounds read low 0.952 | S. cerevisiae deletion strains, locus YPL240C, strain hsp82, active compounds read low 1 | S. cerevisiae deletion strains, locus YPL256C, strain CLN2, active compounds read low 0.99 | S. cerevisiae deletion strains, locus YPR119W, strain clb2, active compounds read low 0.985 | S. cerevisiae deletion strains, locus YPR141C, strain kar3, active compounds read low 0.96 | S. cerevisiae deletion strains, locus YPR163C, strain tif3, active compounds read low 0.991 | S. cerevisiae deletion strains, locus YPR167C, strain met16, active compounds read low 0.983 | S. cerevisiae deletion strains, strain wtn01, active compounds read low 0.989 | S. cerevisiae strains, strain wild type, active compounds read low 0.983
